In PubChem BioAssay (NCI):
Compounds without any hit were thinned out: in the full panel of roughly 83,000, 20% have a hit.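 Method: cells in 96-well plates; compound added at one concentration; 48 h incubation; percent growth measured; values under 10 scored active.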 Unmarked numbers belong to inactive results. Calls of active or inactive are those of the source.

test system: HL-60(TB) leukemia; assay: NCI-60 one-dose screen, 48 h (100 = growth as untreated, 0 = no growth, -100 = all killed); settings: 10 µM unless noted

| Structure (SMILES) | growth |
| --- | --- |
| O=[N+]([O-])c1ccc(Cl)c(-c2cc(CCCCO)on2)c1 | 90.7% |
| O=[N+]([O-])c1ccc(-c2noc(-c3cccs3)n2)cc1 | 70.1% |
| CCN(CC)CC(=O)Nc1cccc(C(=O)OC(C)C)c1 | 93% |
| CCCCCc1ccc(C)cc1OC(=O)CCl | 114% |
| CC(C)(C)c1cc(C[P+](c2ccccc2)(c2ccccc2)c2ccccc2)cc(C(C)(C)C)c1O | -45.3% (active) |
| Nc1nnc(C(=O)c2cnc3n(c2=O)CCCCC3)s1 | 110% |
| O=C(CNC(=O)c1cccc2ccccc12)Nc1ccccc1Cc1ccccc1 | -15.9% [5 µM] (active) |
| O=C(Nc1ccc(Br)cc1)c1ccc(Cl)c(Cl)c1 | 19.4% |
| CCN(CC)CCCNc1cc(OC)cc2cccnc12 | 94.7% |
| C=C(C)[C@@H]1CC[C@]2(C)[C@H](CC(=O)N[C@H]3[C@@H]4C[C@](C)(C(=O)OC)CC[C@]4(C)CC[C@]32C)[C@@]1(C)CCC#N | 83.1% |
| C=C(NC(=O)[C@H](C(C)C)N(C)c1cccc2[nH]ccc12)C(=O)OC | 109% |
| COC(=O)C1CCc2sc3ncnc(Nc4cn[nH]c4C(=O)Nc4ccc(CN5CCN(C)CC5)cc4)c3c21 (stereo unspecified) | -28.8% (active) |
| Cc1cc(SCc2ccccc2)nc(N)n1 | 119% |
| CC(C)CSc1nc(-c2ccc(F)cc2)c(C#N)c(N2CCCCC2)n1 | 101% |
| O=C1Nc2ccccc2/C1=C/c1cn(CCCn2c3ccccc3c(=O)c3ccccc32)c2ccccc12 | 84% |
| CNC(=O)c1c(NC(=O)c2ccc(C(C)C)cc2)sc2c(CN(C)C)c(O)ccc12 | 85.9% |
| Nc1c(C(=O)Nc2c(Cl)cccc2Cl)sc2nc3c(cc12)C(=O)CCC3 | 11.5% |
| C=C[C@]1(C)C=C2CC[C@@H]3C(C)(C)C(=O)CC[C@@]3(C)[C@@H]2CC1 | 101% |
| CC(C)CCC[C@@H](C)[C@H]1CC[C@H]2[C@@H](Nc3ccc(O)cc3)CCC[C@]12C | 39.2% |
| CCc1ccc2c(c1)N(CCO)C1=C(C(=O)OC1)C2c1ccccc1 (stereo unspecified) | 94.9% |
| CCCC(=O)Nc1ccccc1C(=O)O | 94.1% |
| CC(C)CCC[C@@H](C)[C@H]1CC[C@H]2[C@@H]3CC=C4c5sc(Nc6cc(C(F)(F)F)cc(C(F)(F)F)c6)nc5CC[C@]4(C)[C@H]3CC[C@]12C | 101% |
| CC(=O)[C@@H]1CC[C@]2(C(N)=O)CC[C@]3(C)[C@H](CC[C@@H]4[C@@]5(C)CCCNC(C)(C)[C@@H]5CC[C@]43C)[C@@H]12 | 91% |
| Cc1cc(N(CCNc2ccnc3cc(Cl)ccc23)Cc2ccc3c(c2)OCO3)nc(N2CCCC2)n1 | -61.9% (active) |
| COC(=O)[C@H]1Cc2c([nH]c3ccccc23)[C@@H](c2cccs2)N1 | 99.7% |
| C=C1C(=O)O[C@H]2[C@H]1CC/C(CNC(=O)/C=C/c1ccccc1F)=C\CC[C@@]1(C)O[C@@H]21 | -31.9% (active) |
